Only some compounds are listed: those with a hit (about 5.3% of all), similar ones and a draw of the others.
VACV Venus inh: inhibitors of vaccinia virus (Venus reporter) | Vaccinia virus Venus reporter expression, fluorescence | Potency, µM (titrated, usually from 36.5 µM), for the others: top-dose activity change, negative = inhibition, usual class: inhibitors | actives 0.46% (n = 330,000); calls by dose curve; tested in A549 cells; further: nearly all actives have a fitted effect of over 30% in size
HCV inh: inhibitors of hepatitis C virus infection | AID 651820 | Potency, µM (series often up to 41.8 µM), inactives show top-dose activity change, negative = inhibition, most hits filed as inhibitors | Huh7.5.1 HCVcc-Cre infection, luciferase reporter, 44 h | actives 3.4% (n = 340,000); active means well fitted inhibition curve with a large enough effect; inconclusive means small, poorly fitted or top-dose-only effect, or another doubt; inactive means no such curve, though single readings can be large or run the other way
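After 44 h co-culture of compound, cells and HCVcc-Cre (~0.5 moi), substrate is added for 15 min at room temperature and luciferase measured over 15 sec. Cells were seeded at 1,000/well and pre-cultured 4 h.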
FMDV inh: foot and mouth disease virus antiviral activity; FMDV antiviral cell-based qHTS; Potency, µM (doses to about 57.9 µM), for inactives: at the top dose activity change, negative = inhibition, actives largely listed as inhibitors; actives 1.2% (n = 410,000); AID 1159524; calls by dose curve; tested in HEK293T cells; further: read-out not given here; nearly all actives have a fitted effect of over 45% in size
Lassa entry inh: blocks Lassa virus binding to or entry into cells; Lassa virus pseudotype entry inhibition, cell reporter; Potency, µM (highest dose often 37.9 µM), for the others: at the top dose activity change, negative = inhibition, most hits filed as inhibitors; actives 1.2% (n = 300,000); AID 540256; calls by dose curve; tested in HEK293 cells; further: nearly all actives have a fitted effect of over 50% in size
MARV entry inh: inhibitors of Marburg virus binding or cell entry; actives 1.8% (n = 300,000); Potency, µM (titrated, usually from 37.8 µM), inactives show top-dose activity change, negative = inhibition, actives largely listed as inhibitors; Marburg virus pseudotyped entry inhibition, cell reporter; calls by dose curve; tested in HEK293 cells
Vaccinia mCherry: inhibitors of vaccinia virus infection (mCherry reporter signal); Vaccinia virus mCherry reporter infection, fluorescence; Potency, µM (highest dose often 36.5 µM), for the others: at the highest dose activity change, negative = inhibition, usual class: inhibitors; actives 0.63% (n = 310,000); calls by dose curve; tested in A549 cells; further: nearly all actives have a fitted effect of over 35% in size
Starred values were filed as active, the others as inactive; i = inactive; ? = inconclusive; / = not tested or not shown; [ ] = dose if it differs, or a comment. On the % scale 0 is the no-effect control and ±100 the full control effect; potency means the concentration at half of the fitted maximal effect.

SMILES | VACV Venus inh | HCV inh | FMDV inh | Lassa entry inh | MARV entry inh | Vaccinia mCherry
O=S(=O)(Nc1ccc(-c2ccc(N3CCCC3)nn2)cc1)c1ccccc1Cl | -3.8% | / | 33.2% | -10.8%[46.1 µM] | / | -5.5%
COCc1ccc(CN2CCOc3ccc(C4=Cc5ccccc5C4)cc3C2)o1 | -8.9% | / | 45.0% | / | / | -13.6%
N#C/C(=C/c1ccc(-c2ccc(Br)cc2)o1)C(=O)NC1CCCCC1 | ? | 14.1µM* | -5.8% | ? | ? | ?
CC1=NN(Cc2ccccc2)C(=O)C1C(c1ccc(Cl)cc1)C(C#N)C#N (centres undefined) | -23.9% | 3.4% | 28.2µM* | ? | -13.0% | -27.7%
COc1ccccc1C(c1nnnn1Cc1ccccc1)N1CCN(c2nc3ccccc3s2)CC1 (centres undefined) | -25.6% | 12.6µM* | -24.9% | ? | ? | /
CSc1nc(N)nc(SCCS(=O)(=O)c2ccc(Cl)cc2)c1C#N | 5.62µM* | 10µM* | ? | 0.1% | ? | 2.51µM*
O=C(c1ccc2c3c(cccc13)CC2)C1CCCN(C(=O)c2cccnc2)C1 (centres undefined) | -20.7% | -12.6% | -24.1% | / | / | -10.2%
C=CCNC(=O)c1ccc2nc(Cc3ccc(OC)cc3)oc2c1 | -23.8% | 11.8% | 31.2% | 5.62µM* | ? | -17.8%
COc1cc(=O)n2c(c1C(=O)NCc1nccs1)CCN(Cc1ccccc1F)CC2 | -16.7% | / | -7.7% | / | / | -5.3%
CCCC(c1nnnn1Cc1ccccc1)N1CCN(c2ccccc2OC)CC1 (centres undefined) | -8.8% | -4.7% | ? | -24.2% | -13.3% | /
CCN(CC)CCN(C(=O)c1ccco1)c1nc2c(C)c(C)ccc2s1 | -14.6% | / | -21.8% | 11.1%[46.1 µM] | / | -22.7%
N#Cc1ccccc1Oc1ccc(S(=O)(=O)N2CCCCC2)cn1 | -8.8% | -7.3% | -2.1% | -5.3% | 5.6% | -7.9%
Cc1cccc2c1-c1sc(C(=O)NCCCN3CCN(c4ccccc4F)CC3)cc1CO2 | -23.0% | / | ? | / | 11.2µM* | -14.4%
O=C(c1cnn2c1NC(c1ccco1)CC2C(F)(F)F)N1CCN(c2cccc(Cl)c2)CC1 (centres undefined) | ? | 10µM* | ? | 12.6µM* | ? | /
CCc1ccc(Nc2n[n+](-c3ccccc3)c(-c3ccc(N(CC)CC)cc3)s2)cc1 | 11.2µM* | 11.2µM* | ? | / | / | ?
c1ccc(-c2cc(-c3ccc(N4CCOCC4)cc3)nc3ccccc23)cc1 | -16.2% | -10.5% | 16.1% | ? | ? | -22.4%
CCOc1ccc(Nc2cc3n(c(=O)n2)CCc2cc(OC)c(OC)cc2-3)cc1 | -22.6% | -10.0% | -8.1% | 11.2µM* | -25.1% | -5.1%
CCN(CC)CCN1C(=O)C(O)=C(C(=O)c2cccs2)[C@@H]1c1ccccn1 | / | / | / | / | 14.4% | /
Cc1c(C(=O)Oc2ccc(F)cc2)sc2ncn(Cc3cccc(F)c3)c(=O)c12 | -7.8% | 6.8% | -11.0% | 11.0% | ? | -7.3%
Cc1ccc(CNc2nc(-c3ccco3)nn2C(=O)c2ccccc2[N+](=O)[O-])cc1 | -2.4% | / | 35.0% | ? | -27.5%[46.1 µM] | -2.0%
C[C@@H]1CC2=CCCC2[C@]2(O1)C(=O)Nc1cccc(Br)c12 (some centres undefined) | / | / | / | / | 1.3%[14.2 µM] | /
COc1c(C(O)CC(C)C)ccc2c1C(=O)OCc1cc(C)cc(O)c1O2 (centres undefined) | -11.9% | 2.24µM* | ? | / | / | -12.6%
CN1CCN(S(=O)(=O)c2ccc(SCCOc3ccccc3)nc2)CC1 | -11.0% | -18.5% | -20.1% | ? | ? | -13.9%
COc1ccc(-c2cc3ccc(O)c(CN4CCCC4)c3oc2=O)cc1OC | -5.2%[7.34 µM] | / | 28.4% | 13.1%[46.1 µM] | / | -12.2%[7.34 µM]
COc1ccc(-c2cc(C(=O)Nc3ccc(C)c(C)c3)no2)cc1 | / | -10.2% | -21.3% | / | / | /
SMILES | VACV Venus inh | HCV inh | FMDV inh | Lassa entry inh | MARV entry inh | Vaccinia mCherry
COc1cc(/C=C2\C[C@H]3[C@@H]4CC=C5C[C@@H](N6CCCC6)CC[C@]5(C)[C@H]4CC[C@]3(C)[C@H]2O)cc(OC)c1OC | -9.4% | 7.08µM* | -2.3% | -28.3% | 10µM* | -10.0%
Cc1noc(NS(=O)(=O)c2ccc(NC(=O)c3ccccc3NS(=O)(=O)c3ccc(F)cc3)cc2)c1C | 0.0% | 5.7% | 13.3% | 0.3%[46.1 µM] | 2.1%[46.1 µM] | -3.6%
CCOC(=O)OC[C@H]1O[C@H](C#Cc2ccc(C)cc2C)C=C[C@H]1OC(=O)OCC | / | / | / | / | 4.4%[14.2 µM] | /
CCOC(=O)C1=C2C=C(OCC)C=CC2OC1c1ccccc1 (centres undefined) | / | / | / | / | -25.2%[46.1 µM] | /
Cc1cc(/C([O-])=C(/C(=S)Nc2ccccc2)[n+]2ccccc2)c(C)n1-c1ccccc1 | -12.5% | -20.1% | ? | 15.5% | 13.5% | -28.7%
CCOC(=O)N/N=C1\C[C@@H](O)[C@@H](O)[C@@H]2[C@@H]3C(=O)N(C4CCCCC4)C(=O)[C@@H]3CC[C@H]12 | / | / | / | / | -24.9%[14.2 µM] | /
OC(c1cccc(Cl)c1)(c1cccc(Cl)c1)C1CN2CCC1CC2 (centres undefined) | -27.7% | 15.8µM* | -14.6% | ? | ? | -2.7%
O=C(O)c1ccc(-c2sc(Nc3ccccc3)n[n+]2-c2ccc(F)cc2)cc1 | -6.0% | 18.5% | -12.9% | / | / | i
CCOC(=O)c1ccc(NC(=O)c2cn(-c3ccccc3)nc2-c2ccncc2)cc1 | -7.4% | ? | ? | -25.2% | 7.08µM* | -10.2%
COc1cc2c(cc1OC)-c1cc(NC3CCCCCCC3)nc(=O)n1CC2 | -27.3% | -10.6% | 0.0% | 14.1µM* | ? | -15.4%[1.46 µM]
COc1ccccc1C(=O)N[C@@H]1c2ccccc2C2(CCN(Cc3nccs3)CC2)[C@H]1OC | -6.2% | / | -13.7% | / | / | -20.6%
Nc1ccccc1SCCS(=O)(=O)c1ccc(Cl)cc1 | / | -0.3% | 6.4% | / | / | /
c1ccc2nc(-c3nc4ccccc4o3)ccc2c1 | / | -6.5% | -92.9% | 2.31µM* | ? | /
CCCc1nc(SCC(=O)c2ccccc2)c2c(=O)n(C)c(=O)n(C)c2n1 | -24.6% | 11.2µM* | ? | / | / | -2.4%
COc1cc(OC)c2c(-c3ccccc3)cc(=O)oc2c1C(CCN1CCCCC1)c1ccc(N(C)C)cc1 (centres undefined) | ? | -8.9% | -9.6% | / | / | ?
CCn1cnc2sc(C(=O)Oc3cccc(C)c3)c(C)c2c1=O | -8.2% | 1.41µM* | 13.0% | 6.4%[46.1 µM] | ? | i
COc1ccc(-c2cc(C(=O)Nc3cccc(O)c3)no2)cc1 | / | -24.7% | 20µM* | / | / | /
COc1cc(OC)c2ccc(=O)oc2c1C(CCN1CCCC(C)C1)c1ccc(N(C)C)cc1 (centres undefined) | -11.6% | -6.8% | -10.2% | / | / | -19.2%
CN(C)c1ccc(/C=C/c2ccc3ccccc3[n+]2C)cc1 | 275.1% | 0.891µM* | ? | ? | ? | 175.5%

Compound activity (PubChem)
